In PubChem BioAssay AID1626 (SRMLSC, 2009):
In all, about 220,000 compounds went through this assay and about 2,000 (0.91%) were called active. Roughly 2% stayed inconclusive and do not appear here. The list is a sample of the results. Results with a measured potency or affinity are listed apart. Values without a mark were called inactive. No stated cut-off is given here; in the data, inconclusive means inhibition above about 80% without an active follow-up result; inactive means below that; test concentration not stated here.

Test: M. tuberculosis H37Rv growth inhibitors, H37Rv strain (AID 1626);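 further: bacteria incubated seven days before Alamar blue readout; 0% = bacteria only wells and 100% = bacteria with antibiotic wells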
Details: stronger effect = higher value, concentration not given here

Row | Compound | inhibition [%]
1 | CC1CCN(C(=O)CSc2nnc(-c3cccnc3)n2C2CCCCC2)CC1 | -2.09
2 | COc1cc(-c2cc(C(=O)Nc3ccc(S(=O)(=O)Nc4ncccn4)cc3)c3ccccc3n2)cc(OC)c1OC | 40.2
3 | Cc1cc(C)cc(OCc2nnc(SCC(=O)N3CCN(c4ccccc4)CC3)o2)c1 | -4.78
4 | Cc1cccc(C(=O)c2c(N)sc3c2CCC(C)C3)c1 (stereo unspecified) | 5.18
5 | CCOc1ccc(S(=O)(=O)NCCN2CCOCC2)c2ccccc12 | -4.29
6 | CCOC(=O)C1(CC2CCCCO2)CCN(C(=O)Nc2ccccc2SC)CC1 (stereo unspecified) | 6.6
7 | CCC(=O)N1CCN(c2c(Cl)cccc2[N+](=O)[O-])CC1 | 4.63
8 | CCCCN(CC)CCCNC(=S)Nc1ccc2nc3n(c(=O)c2c1)CCCCC3 | -5.11
9 | O=C(COC(=O)c1n[nH]c2ccccc12)Nc1ccccc1 | -10.9
10 | O=C(NCCN1CCOCC1)c1ccc(Cl)cc1[N+](=O)[O-] | -10.2
11 | O=C(NCCN1CCOCC1)c1ccccc1[N+](=O)[O-] | 1.9
12 | O=C(NCCCN1CCOCC1)c1cc(Cl)ccc1[N+](=O)[O-] | -3.28
13 | O=C(NCCCN1CCOCC1)c1ccc(Cl)cc1[N+](=O)[O-] | -0.73
14 | COc1ccc(CNC(=O)COC(=O)c2n[nH]c3ccccc23)cc1 | 10.8
15 | Cc1ccc(SC[C@H](CC(C)C)N2CCN(CCc3ccccc3)CCC2=O)cc1 | 16.3
16 | CCOc1ccccc1-c1n[nH]c(=S)o1 | 6.98
17 | COCCOC(=O)C1=C(C)NC(=O)NC1c1c(Cl)nc2c(C)cccn2c1=O (stereo unspecified) | -7.69
18 | Cc1noc(C)c1S(=O)(=O)N1CCCC(C(=O)c2cccc(OC(C)C)c2)C1 (stereo unspecified) | 0
19 | Cc1nc2cc(C(=O)OCC(=O)NC(C)C(C)C)ccc2n1-c1ccccc1 (stereo unspecified) | -6.92
20 | Cc1nc2cc(C(=O)OCC(=O)NC3CCS(=O)(=O)C3)ccc2n1-c1ccccc1 (stereo unspecified) | -9.28
21 | CCCOc1ccc(/C(O)=C2/C(=O)C(=O)N(CCCOC)C2c2ccncc2)cc1 (stereo unspecified) | -0.21
22 | COCCCNS(=O)(=O)c1ccc2c(c1)OCCO2 | -7.88
23 | CC(C)c1nc2sc3ccccc3c(=O)c2c(=O)n1Cc1ccccc1 | -7.18
24 | Nc1ccc(C#Cc2c(-c3ccsc3)oc3ccc(N4CCOCC4)cc23)cc1 | 61.1

Row | Compound | inhibition [%]
25 | COc1ccc(C#Cc2c(-c3ccsc3)oc3ccc(-c4cc(OC)c(OC)c(OC)c4)cc23)cc1 | 0.45
26 | COc1ccc(-c2oc3ccc(N4CCOCC4)cc3c2C#CC2(O)CCCCC2)cc1 | 89.2
27 | COc1ccc(-c2ccc3oc(-c4ccc(OC)cc4)c(C#CC4(O)CCCCC4)c3c2)cc1 | 18.4
28 | CCOc1ccc(C(c2c(NC(=O)c3ccccc3)sc(C)c2C)N2CCN(C)CC2)cc1 (stereo unspecified) | 17.1
29 | c1ccc(C(c2ccccc2)N2CCN(C(c3ccccn3)c3nnnn3C3CCCC3)CC2)cc1 (stereo unspecified) | 6.45
30 | COc1cc(OC)c2c(=O)cc(-c3cccnc3)oc2c1 | -11.6
31 | CSc1sc(-c2n[nH]c(=S)n2C)c2c1C=CCC2 | 5.83
32 | COC(=O)c1c(NC(=O)c2ccccc2)sc(Cc2ccccc2)c1C | -9.2
33 | COC(=O)c1c(NC(=O)c2ccccc2)sc(C(N)=O)c1C | -3.85
34 | CC(O)CCC(=O)NNC1CC(=O)N(c2ccccc2)C1=O (stereo unspecified) | -8.86
35 | C=CCN(c1ccccc1)S(=O)(=O)c1cccc(C(=O)O)c1 | -12.8
36 | Cc1ccc(C)c(-n2nnnc2Sc2nc([N+](=O)[O-])nn2C)c1 | -10.2
37 | Cc1ccc(-n2nnnc2Sc2nc([N+](=O)[O-])nn2C)cc1 | 0.83
38 | Cc1ccc(C2(c3noc(CN4CCC(c5ccncc5)CC4)n3)CCCC2)cc1 | 13.7
39 | O=CC1=C(N2CCOCC2)/C(=C\c2ccccc2)CC1 | 0.77
40 | O=C(O)c1ccc(N/N=C/C2=C(N3CCOCC3)C(=C\c3ccccc3)/CC2)cc1 | -3.9
41 | CC(=O)Nc1ccc(NC(=O)/C=C/c2cccc(C(F)(F)F)c2)cc1 | 0.39
42 | CCc1ccc2c(c1)C(c1ccncc1)=NNC(c1ccccc1)=N2 | 8.68
43 | CCCC(=O)Nc1nnc(SCC(=O)Nc2ccc3c(c2)OCO3)s1 | 5.81
44 | CN1CCN(C(=O)c2ccc(CSc3nc4ccncc4n3Cc3ccc(F)cc3)cc2)CC1 | -0.01
45 | COc1ccc2nc(C)cc(C(=O)O)c2c1 | 0.85
46 | COc1ccc(C)cc1NC(=O)CN1CCN(C/C=C/c2ccccc2)CC1 | -3.7
47 | O=C(CN1CCN(C/C=C/c2ccccc2)CC1)Nc1ccccc1C(=O)NC1CC1 | -0.65
48 | O=C(COc1ccccc1)N1CCN(C/C=C/c2ccccc2)CC1 | -6.49

Row | Compound | inhibition [%]
49 | COc1ccccc1NC(=O)C(C)N1CCN(C/C=C/c2ccccc2)CC1 (stereo unspecified) | 11.9
50 | O=C(CN1CCN(C/C=C/c2ccccc2)CC1)Nc1ccc(F)cc1F | -0.62
51 | O=C(COc1ccc(Cl)cc1)N1CCN(C/C=C/c2ccccc2)CC1 | 0.36
52 | Cc1n[nH]c(=O)nc1NCc1ccc(Cl)cc1 | 0.09
53 | CC(C)(C)NC(=O)COC(=O)CCC(=O)c1ccc(F)cc1 | -0.61
54 | Cc1ccc(/C=N/NC(=O)CNC(=O)c2ccc(S(=O)(=O)N(C)C)cc2)cc1 | -4.56
55 | Cc1ccnc(NS(=O)(=O)c2ccc(NC(=O)/C=C/c3cccs3)cc2)n1 | 11.1
56 | CCOC(=O)C1C(c2ccccc2)NC(=S)NC1(C)O (stereo unspecified) | 1.27
57 | COc1ccc(Nc2ncc(C(=O)O)c3ccccc23)cc1 | 5.05
58 | Cc1cc2ccc(C)c(C)c2nc1SCC(=O)c1cccs1 | -3.91
59 | Nc1nc(NCC2CCCO2)nc(NCC2CCCO2)c1[N+](=O)[O-] (stereo unspecified) | -0.89
60 | O=C(CCCCCN1C(=O)C2C3C=CC(C3)C2C1=O)Nc1nccs1 (stereo unspecified) | -6.21
61 | CCc1cccc(C)c1NC(=S)N1CCCCC1c1cccnc1 (stereo unspecified) | 1.2
62 | COC(=O)C(C#N)c1nc2ccccc2nc1N1CCN(Cc2ccc3c(c2)OCO3)CC1 (stereo unspecified) | -4.28
63 | CC(C)COC(=O)C(C#N)c1nc2ccccc2nc1N1CCN(Cc2ccc3c(c2)OCO3)CC1 (stereo unspecified) | 2.75
64 | CC(N=C1NC(C)(C)Cc2ccccc21)C(=O)O (stereo unspecified) | -3.94
65 | Cn1c(Cn2c(=O)sc3ccccc32)nnc1SCC(=O)NC1CCCC1 | -8.44
66 | Cc1cc(C)n(C(=O)c2ccccc2[N+](=O)[O-])n1 | 6.43
67 | Cc1cc(C)n(C(=O)c2ccc([N+](=O)[O-])cc2N)n1 | -10.3
68 | CC1C=CCC2C(=O)N(c3ccc(Cl)cc3O)C(=O)C12 (stereo unspecified) | 10.7
69 | COc1ccc2nc(/N=C(\N)NC(=O)C(C)(C)C)nc(C)c2c1 | 14.9
70 | Cc1ccc2nc(/N=C(\N)NC(=O)N3c4ccccc4Sc4ccccc43)nc(C)c2c1 | 94.5
71 | COc1ccc(CN(CC2CCC(C(=O)O)CC2)C(=S)Nc2cc(C)ccc2C)cc1 (stereo unspecified) | 4.91
72 | O=C(NC1CSC/C1=N\O)c1ccccc1 (stereo unspecified) | -2.37

Row | Compound | inhibition [%]
73 | O=C(/C=C/c1ccccc1Cl)c1ccc(O)cc1 | 36.8
74 | COc1ccc(/C=C/C(=O)c2ccc(Cl)cc2)c(OC)c1 | 7.24
75 | COc1ccccc1/C=C/C(=O)c1ccc(Cl)cc1 | 19.9
76 | COc1ccccc1/C=C/C(=O)c1ccccc1 | 5.69
77 | Cc1nc2nc(SCC(=O)C(C)(C)C)[nH]c2cc1Br | -3.7
78 | CC(C)(C)c1cc(NC(=O)c2cccc([N+](=O)[O-])c2)no1 | 4.63
79 | CC1(c2nnc(-c3ccccc3)o2)CC(c2ccc(F)cc2)=NO1 (stereo unspecified) | -2.41
80 | COC(=O)c1ccc(N=c2sc(C(=O)OC)cc(=O)n2C)cc1 | 7.67
81 | CCOC(=O)c1ccc(N=c2sc(C(=O)OC)cc(=O)n2-c2ccc(C(=O)OCC)cc2)cc1 | 63.5
82 | COc1c(F)c(F)c(C(=O)O)c(Nc2cc(C)cc(C)c2)c1F | -9.39
83 | O=c1cc(-c2ccccc2F)oc2ccccc12 | -6.27
84 | O=c1cc(-c2ccc(F)cc2)oc2ccccc12 | -4.83
85 | N#Cc1cccc(NC(=O)CC2CCCCC2)c1 | 1.61
86 | Cc1ccc(N2C(=O)NC(=O)/C(=C\c3ccc(N4CCOCC4)cc3)C2=O)cc1 | -2.37
87 | CS(=O)(=O)N1CCn2c1nc1ccccc12 | -12.2
88 | CC1=C(C#N)C(c2cccnc2)C2=C(CC(c3ccc(Cl)cc3)CC2=O)N1 (stereo unspecified) | 5.84
89 | COc1ccc(C2C(C#N)=C(C)NC3=C2C(=O)CC(C)(C)C3)cc1 (stereo unspecified) | 6.62
90 | COC(=O)C1=C(C(=O)OC)[C@@H]2N(Cc3ccccc3)c3ccccc3[C@@]23C[C@@H](C(=O)OC)N(C(=O)NC2CCCCC2)C3=N1 | -1.86
91 | CC(=O)c1ccc(NC(=O)C2CC(=O)N(Cc3ccccc3)C2)cc1 (stereo unspecified) | -1.96
92 | CCOc1nc(-c2ccc(Cl)cc2)nc2ccccc12 | -0.59
93 | O=C(CCl)N(Cc1ccccc1)c1ccccc1 | 77.7
94 | O=C(CCl)N(c1ccc(Cl)cc1)c1c[nH]c2ccccc12 | 75.3
95 | CC(=O)N(c1ccc(Cl)cc1)c1c[nH]c2ccccc12 | -5.95
96 | O=C(N(c1ccccc1)c1ccccc1)N(c1ccccc1)c1ccccc1 | -4.02
